Records with an inconclusive call do not appear. A number with no mark means an inactive call. Activity calls are given as the source filed them. Calls follow the shape of the dose curve; as a rule, active = well fitted inhibition curve with a large enough effect; inconclusive = small, poorly fitted or top-dose-only effect; inactive = flat fitted curve, though single readings scatter. Where a SMILES comes first, the peptide text is derived from it. [ ]: non-standard residue; d: D form. ξ: configuration not given here. ξPhe(βξ-Me) = CC(c1ccccc1)C(N)C(=O)O; GABA = NCCCC(=O)O
Tests used:
Test in all cases: Cytotoxic Profiling of Annotated Libraries Using Quantitative High-Throughput Screening (AID 1296008); also: nearly all actives have a fitted effect of over 60% in size
Settings in all cases: Five cell lines viability, CellTiter-Glo ATP luminescence, 48-72 h; max response: active compounds read low
HaCat = system: HaCat
Summary of the method: (§1)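 Cytotoxicity was measured as CellTiter-Glo ATP luminescence, read after 10 min at room temperature. Compound treatment of the cells lasted 48 or 72 hr at 37 degrees Celsius in a qHTS format.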

KB-3-1 = system: KB-3-1
Summary of the method: as §1

NIH3T3 = system: NIH3T3
Summary of the method: as §1
% is scaled to controls: 0 for no effect and ±100 for the full control effect; potency is read from the fitted curve at half-maximal effect.

CC(C)CC1NC(=O)C(C)NC(=O)C(CC(C)C)OC(=O)CCCNC1=O (configuration not stated)
max response (HaCat): -8.69%
outcome (KB-3-1): inactive
max response (NIH3T3): -22.2%

CN(C)C1CCN(C(=O)c2ccc(NC(=O)Nc3ccc(-c4nc(N5CCOCC5)nc(N5CCOCC5)n4)cc3)cc2)CC1
Potency (HaCat): 116 nM (active)
Potency (KB-3-1): 58 nM (active)
Potency (NIH3T3): 130 nM (active)

O=C(Nc1ccc(S(=O)(=O)Nc2nccs2)cc1)C(c1ccccc1)c1ccccc1
max response (HaCat): -1.59%
max response (KB-3-1): 5.78%
max response (NIH3T3): 3.11%

C[C@@H]1O[C@@H](O[C@@H]2CO[C@@H](O[C@H]3CC[C@@]4(C)C(CC[C@]5(C)C4CC=C4[C@@H]6CC(C)(C)CC[C@]6(C(=O)O[C@@H]6O[C@H](CO)[C@@H](O)[C@H](O)[C@H]6O)CC[C@]45C)[C@]3(C)CO)[C@H](O)[C@H]2O[C@@H]2O[C@H](CO)[C@@H](O)[C@H](O)[C@H]2O)[C@H](O)[C@H](O)[C@H]1O (some centres not stated)
max response (HaCat): -0.513%
outcome (KB-3-1): inactive
max response (NIH3T3): 2.94%

CC(C)[C@@H]1C(=O)N(S(C)(=O)=O)[C@@H]2CCN(C(=O)/C=C/CN3CCCCC3)[C@H]21
max response (HaCat): -0.855%
max response (KB-3-1): 5.42%
max response (NIH3T3): 1.85%

CCN(CC)Cc1ccc(C(=O)N(CCc2ccccc2OC)[C@@H]2CCNC2)cc1
max response (HaCat): -4.71%
Potency (KB-3-1): 3990 nM (active)
Potency (NIH3T3): 2520 nM (active)

CC1CC[C@]2(C(=O)O)CC[C@]3(C(=O)O)C(=CCC4[C@@]5(C)CC[C@H](O[C@@H]6O[C@H](CO)[C@@H](O)[C@H](O)[C@H]6O)C(C)(C)C5CC[C@]43C)C2C1C (some centres not stated)
max response (HaCat): 4.65%
max response (KB-3-1): 6.73%
max response (NIH3T3): 2.56%

C/C1=C\[C@H]2OC(=O)[C@@H](C)[C@@H]2CC/C(C(=O)O)=C/CC1
max response (HaCat): -0.286%
max response (KB-3-1): -0.178%
max response (NIH3T3): -2.73%

C[C@@H]1CC[C@]2(C(=O)O[C@@H]3O[C@H](CO)[C@@H](O)[C@H](O)[C@H]3O)CC[C@]3(C)C(=CCC4[C@@]5(C)C[C@@H](O)[C@H](O)[C@@](C)(C(=O)O[C@H]6[C@H](O)C[C@@]7(C)C(CC[C@]8(C)C7CC=C7[C@H]9[C@](C(=O)O[C@@H]%10O[C@H](CO)[C@@H](O)[C@H](O)[C@H]%10O)(CC[C@@H](C)[C@@]9(C)O)CC[C@]78C)[C@@]6(CO)C(=O)O)C5CC[C@]43C)[C@@H]2[C@]1(C)O (some centres not stated)
max response (HaCat): -16.1%
outcome (KB-3-1): inactive
max response (NIH3T3): 4.48%

COC(=O)c1ccnc(-c2cc(C(=O)NCCc3ccccc3)ccn2)c1
max response (HaCat): 1.24%
max response (KB-3-1): 1.93%
max response (NIH3T3): 1.58%

CC1(C(=O)O)CCCC2(C)C3=CCC4CC3(CCC12)CC4CO (configuration not stated)
max response (HaCat): 2.08%
max response (KB-3-1): 2.22%
max response (NIH3T3): -1.37%

CC1=C2C[C@H]3O[C@@]3(C)CCC3O[C@@]3(C)C[C@@]2(O)OC1=O (some centres not stated)
max response (HaCat): -4.97%
outcome (KB-3-1): inactive
max response (NIH3T3): 2.41%

NC(=O)c1cnc(NCCc2ccc(O)c(Cl)c2)nc1NCc1ccccc1
Potency (HaCat): 14600 nM (active)
Potency (KB-3-1): 16400 nM (active)
Potency (NIH3T3): 5170 nM (active)

CCCN1CCN(c2ccc(C(=O)NC3(C(=O)NCC#N)CCCCC3)cc2)CC1
max response (HaCat): -5.96%
max response (KB-3-1): -7.48%
max response (NIH3T3): 1.62%

C[C@@H]1O[C@@H](O[C@H]2[C@@H]3C=CO[C@@H](O[C@@H]4O[C@H](CO)[C@@H](O)[C@H](O)[C@H]4O)[C@@H]3[C@@]3(CO)O[C@@H]23)[C@H](OC(=O)/C=C/c2ccccc2)[C@H](O)[C@H]1O
outcome (HaCat): inactive
outcome (KB-3-1): inactive
max response (NIH3T3): -1.15%

CC1NC(=O)CCCNC(=O)C(Cc2c[nH]c3ccccc23)NC(=O)C(C)NC(=O)C(C(C)C)NC(=O)C(C(C)c2ccccc2)NC(=O)C(C(C)C)NC1=O (stereo not drawn) (cyclo([GABA]AV[ξPhe(βξ-Me)]VAW); configuration not given here)
max response (HaCat): -0.27%
max response (KB-3-1): -4.62%
max response (NIH3T3): -4.21%

C=C1CCC2C(C(C)(C)O)CCC2(C)CC(O)C(=C)CCC1O (configuration not stated)
max response (HaCat): -2.57%
max response (KB-3-1): 2.13%
max response (NIH3T3): -9.68%

COCCOc1ccc(N2CCN(CCn3ncc4c3nc(N)n3nc(-c5ccco5)nc43)CC2)cc1
max response (HaCat): 2.38%
max response (KB-3-1): -29.2%
max response (NIH3T3): 0.99%

Nc1ncnc2c1ncn2CCNCCCCCO
max response (HaCat): -23.1%
outcome (KB-3-1): inactive
max response (NIH3T3): -0.352%

Cn1nc(C(C)(C)C)cc1C(=O)NC(Cc1cccc(Cl)c1)C(=O)NCC#N (configuration not stated)
max response (HaCat): -59.1%
max response (KB-3-1): 1.87%
max response (NIH3T3): 0.163%

CC1=C(COC2OC(CO)C(O)C(O)C2O)C(C(CO)C(=O)O)CC1 (configuration not stated)
max response (HaCat): -4.43%
max response (KB-3-1): 9.18%
max response (NIH3T3): -0.514%

CCn1cc(NC(=S)Nc2cc(Cl)ccc2OC)c(C(N)=O)n1
max response (HaCat): -0.793%
outcome (KB-3-1): inactive
max response (NIH3T3): -1.95%

COC(=O)c1c(C)cc(OC(=O)c2c(C)cc(OC)cc2OC)cc1O[C@@H]1O[C@H](CO)[C@@H](O)[C@H](O)[C@H]1O
max response (HaCat): -0.836%
max response (KB-3-1): -1.14%
max response (NIH3T3): -1.71%

CN[C@H](C(=O)N[C@H](C(=O)N(C)[C@H](/C=C(\C)C(=O)O)C(C)C)C(C)(C)C)C(C)(C)c1ccccc1
max response (HaCat): -1.54%
Potency (KB-3-1): 4.6 nM (active)
max response (NIH3T3): -50.4%

CCn1c(=O)c(-c2ccn[nH]2)cc2c(C)nc(N)nc21
Potency (HaCat): 2590 nM (active)
Potency (KB-3-1): 7310 nM (active)
Potency (NIH3T3): 1840 nM (active)

COC(=O)N1CCC(n2ncc3c(N4CCOCC4)nc(-c4ccc(NC(=O)Nc5ccc(CO)cc5)cc4)nc32)CC1
Potency (HaCat): 3660 nM (active)
Potency (KB-3-1): 231 nM (active)
Potency (NIH3T3): 1460 nM (active)

CC(=O)O[C@]1(C(C)=O)CC[C@H]2[C@@H]3C[C@H](C)C4=CC(=O)C=C[C@]4(C)[C@@]3(F)[C@@H](O)C[C@@]21C
max response (HaCat): 3.64%
outcome (KB-3-1): inactive
max response (NIH3T3): 3.11%

C=CC(=O)Nc1cc(Nc2ncc(Cl)c(-c3c[nH]c4ccccc34)n2)c(OC)cc1N(C)CCN(C)C
Potency (HaCat): 580 nM (active)
Potency (KB-3-1): 4110 nM (active)
Potency (NIH3T3): 5800 nM (active)

COCCN1CCN(Cc2ccc(-c3n[nH]c4c3C(=O)c3c(NC(=O)NN5CCOCC5)cccc3-4)cc2)CC1
Potency (HaCat): 231 nM (active)
Potency (KB-3-1): 146 nM (active)
Potency (NIH3T3): 517 nM (active)

CCC(O)C(C)C1CCC(C(C)C(=O)O)O1 (configuration not stated)
max response (HaCat): 3.27%
outcome (KB-3-1): inactive
max response (NIH3T3): 2.92%

CCOc1ccc(NC(=S)N2CCC(C(O)(c3ccccc3)c3ccccc3)CC2)cc1
max response (HaCat): 1.92%
outcome (KB-3-1): inactive
max response (NIH3T3): -1.64%

CC1=C(CCC(C)O[C@@H]2O[C@H](CO)[C@@H](O)[C@H](O)[C@H]2O)C(C)(C)CCC1=O (some centres not stated)
max response (HaCat): -0.525%
max response (KB-3-1): 8.72%
max response (NIH3T3): -15.3%

CC(C)c1cc(CNc2nc(Nc3cc(C4CC4)[nH]n3)cc(N3CCN(C)CC3)n2)on1
Potency (HaCat): 2310 nM (active)
Potency (KB-3-1): 146 nM (active)
Potency (NIH3T3): 461 nM (active)

C=C[C@H]1CN2CC[C@H]1C[C@@H]2C(O)c1ccnc2ccc(OC)cc12 (some centres not stated)
max response (HaCat): 2.46%
max response (KB-3-1): 4.51%
max response (NIH3T3): 3.58%

COc1cc(N2CCC(N3CCN(C)CC3)CC2)ccc1Nc1ncc(Cl)c(-c2c[nH]c3ccccc23)n1
Potency (HaCat): 3660 nM (active)
Potency (KB-3-1): 4610 nM (active)
Potency (NIH3T3): 1460 nM (active)

C=CC[C@]12C[C@@H](OC)C(=O)C(OC)=C1O[C@@H](c1cc(OC)c3c(c1)OCO3)[C@@H]2C
max response (HaCat): -13.8%
max response (KB-3-1): -1.19%
max response (NIH3T3): -4.29%

C=C(C(=O)O)C1CCC2(C)CCC(O)C(C)(O)C2C1 (configuration not stated)
max response (HaCat): -8.51%
max response (KB-3-1): 1.37%
max response (NIH3T3): -18.2%

CC1=CC(=O)C2(OC3OC(C)C(O)C(OC(=O)/C=C/c4ccccc4)C3O)C=COC(OC3OC(CO)C(O)C(O)C3O)C12 (configuration not stated)
max response (HaCat): 2.65%
max response (KB-3-1): 7.12%
max response (NIH3T3): 3.5%

C=C(C(=O)O)[C@@H]1CC[C@@]2(C)CC[C@H](O)[C@@]2(C(C)=O)C1
max response (HaCat): -0.694%
max response (KB-3-1): 2.3%
max response (NIH3T3): -3.95%

CC(C)[C@H]1CC[C@@]2(O)COC(=O)[C@H]2[C@@H]1/C=C(\CO)C(=O)O
max response (HaCat): -2.34%
max response (KB-3-1): 0.265%
max response (NIH3T3): -2.01%

CO[C@H]1C[C@@H]2CC[C@@H](C)[C@@](O)(O2)C(=O)C(=O)N2CCCC[C@H]2C(=O)O[C@H]([C@H](C)C[C@H]2CC[C@@H](OP(C)(C)=O)[C@H](OC)C2)CC(=O)[C@H](C)/C=C(\C)[C@@H](O)[C@@H](OC)C(=O)[C@H](C)C[C@H](C)/C=C/C=C/C=C/1C
max response (HaCat): -3.04%
max response (KB-3-1): 4.5%
max response (NIH3T3): -2.54%

C/C=C/C=C/[C@@H]1O[C@](O)([C@H](CC)C(=O)NC/C=C/C=C(\C)[C@@H](OC)[C@@H](C)C2OC(/C=C/C=C/C=C(\C)C(=O)c3c(O)cc[nH]c3=O)[C@H](O)[C@@H]2O)[C@H](O)[C@H](O)C1(C)C (some centres not stated)
max response (HaCat): -11.5%
max response (KB-3-1): 2.01%
max response (NIH3T3): -4.29%

O=C(/C=C/c1ccc(O)cc1)N[C@@H](Cc1ccc(O)cc1)C(=O)O
max response (HaCat): 1.92%
max response (KB-3-1): -2.01%
max response (NIH3T3): 1.16%

C[C@@H]1C[C@@H]([C@@H](O)C(C)(C)O)O[C@H]2C[C@@]3(C)C(=C12)C[C@H](O)[C@H]1[C@@]2(C)CCC(=O)C(C)(C)C2CC[C@@]13C (some centres not stated)
max response (HaCat): -11.9%
max response (KB-3-1): 5.24%
max response (NIH3T3): -0.489%

From PubChem BioAssay (NCATS)
